# Data taken from PubChem BioAssay AID1159580 (chemical genetic matrix, 2015).
# Out of some 5,500 compounds screened, about 2,000 (36%) were called active. Roughly 18% stayed inconclusive and do not appear here. This is one part of the list. Values without a mark were called inactive. No stated cut-off is given here; in the data, active means normalized growth mostly below about 0.91 (no sharp cut-off); inconclusive means no clear call, values can overlap the other calls; inactive means mostly above about 0.92.
# Assay: chemical genetic growth profiling, strain panel (AID 1159580);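 further: tested at 20 µM; growth read once vehicle control cultures reached saturation at 30 °C; 1 = growth at the plate median or of vehicle wells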
# Conditions: growth OD
# [1] = S. cerevisiae deletion strains, locus YDR150W, strain NUM1, stronger effect = lower value
# [2] = S. cerevisiae deletion strains, locus YGR078C, strain PAC10, stronger effect = lower value
# [3] = S. cerevisiae deletion strains, locus YJR075W, strain HOC1, stronger effect = lower value
# [4] = S. cerevisiae deletion strains, locus YMR263W, strain SAP30, stronger effect = lower value
# [5] = S. cerevisiae deletion strains, locus YPL055C, strain LGE1, stronger effect = lower value
# [6] = S. cerevisiae deletion strains, locus YDL101C, strain DUN1, stronger effect = lower value
# [7] = S. cerevisiae deletion strains, locus YHR030C, strain SLT2, stronger effect = lower value
smiles,measurement,setting,value
Nc1ncnc2c1nc(Br)n2C1OC2COP(=O)(O)O[C@@H]2C1O (stereo partly specified),normalized growth,"S. cerevisiae deletion strains, locus YAL040C, strain CLN3, stronger effect = lower value",0.986
same,normalized growth,[1],0.999
same,normalized growth,"S. cerevisiae deletion strains, locus YER002W, strain NOP16, stronger effect = lower value",0.996
same,normalized growth,[2],1.01
same,normalized growth,[3],1
same,normalized growth,[4],0.999
same,normalized growth,"S. cerevisiae deletion strains, locus YNL175C, strain NOP13, stronger effect = lower value",0.986
same,normalized growth,"S. cerevisiae deletion strains, locus YNL197C, strain WHI3, stronger effect = lower value",1.02
same,normalized growth,"S. cerevisiae deletion strains, locus YNL224C, strain SQS1, stronger effect = lower value",0.999
same,normalized growth,"S. cerevisiae deletion strains, locus YOR083W, strain WHI5 (second series), stronger effect = lower value",1.02
same,normalized growth,[5],1.01
Clc1ccc(N/N=C\c2sccc2Oc2ccccc2)cc1,normalized growth,"S. cerevisiae deletion strains, locus YAR019C, strain CDC15, stronger effect = lower value",0.971
same,normalized growth,"S. cerevisiae deletion strains, locus YBL105C, strain PKC1, stronger effect = lower value",0.979
same,normalized growth,"S. cerevisiae deletion strains, locus YBR135W, strain CKS1, stronger effect = lower value",0.966
same,normalized growth,"S. cerevisiae deletion strains, locus YBR136W, strain MEC1, stronger effect = lower value",0.963
same,normalized growth,"S. cerevisiae deletion strains, locus YBR160W, strain CDC28, stronger effect = lower value",0.965
same,normalized growth,"S. cerevisiae deletion strains, locus YDL017W, strain CDC7, stronger effect = lower value",0.974
same,normalized growth,"S. cerevisiae deletion strains, locus YDL028C, strain MPS1, stronger effect = lower value",0.968
same,normalized growth,[6],0.951
same,normalized growth,"S. cerevisiae deletion strains, locus YDL108W, strain KIN28, stronger effect = lower value",0.969
same,normalized growth,"S. cerevisiae deletion strains, locus YDL132W, strain cdc53, stronger effect = lower value",0.964
same,normalized growth,"S. cerevisiae deletion strains, locus YDL214C, strain PRR2, stronger effect = lower value",0.335 (active)
same,normalized growth,"S. cerevisiae deletion strains, locus YDR052C, strain DBF4, stronger effect = lower value",0.95
same,normalized growth,"S. cerevisiae deletion strains, locus YDR054C, strain cdc34, stronger effect = lower value",0.963
same,normalized growth,"S. cerevisiae deletion strains, locus YDR226W, strain ADK1, stronger effect = lower value",0.96
same,normalized growth,"S. cerevisiae deletion strains, locus YDR477W, strain SNF1, stronger effect = lower value",0.275 (active)
same,normalized growth,"S. cerevisiae deletion strains, locus YER123W, strain YCK3, stronger effect = lower value",0.184 (active)
same,normalized growth,"S. cerevisiae deletion strains, locus YER133W, strain GLC7, stronger effect = lower value",0.345 (active)
same,normalized growth,"S. cerevisiae deletion strains, locus YFL009W, strain cdc4, stronger effect = lower value",0.968
same,normalized growth,"S. cerevisiae deletion strains, locus YFL029C, strain CAK1, stronger effect = lower value",0.959
same,normalized growth,"S. cerevisiae deletion strains, locus YFR003C, strain YPI1, stronger effect = lower value",0.975
same,normalized growth,"S. cerevisiae deletion strains, locus YFR019W, strain FAB1, stronger effect = lower value",0.313 (active)
same,normalized growth,"S. cerevisiae deletion strains, locus YFR028C, strain CDC14, stronger effect = lower value",0.965
same,normalized growth,"S. cerevisiae deletion strains, locus YGR040W, strain KSS1, stronger effect = lower value",0.268 (active)
same,normalized growth,"S. cerevisiae deletion strains, locus YGR052W, strain FMP48, stronger effect = lower value",0.21 (active)
same,normalized growth,"S. cerevisiae deletion strains, locus YGR092W, strain DBF2, stronger effect = lower value",0.115 (active)
same,normalized growth,[7],0.125 (active)
same,normalized growth,"S. cerevisiae deletion strains, locus YHR079C, strain IRE1, stronger effect = lower value",0.474 (active)
same,normalized growth,"S. cerevisiae deletion strains, locus YHR082C, strain KSP1, stronger effect = lower value",0.361 (active)
same,normalized growth,"S. cerevisiae deletion strains, locus YHR205W, strain SCH9, stronger effect = lower value",0.43 (active)
same,normalized growth,"S. cerevisiae deletion strains, locus YIL147C, strain SLN1, stronger effect = lower value",0.969
same,normalized growth,"S. cerevisiae deletion strains, locus YJL095W, strain BCK1, stronger effect = lower value",0.125 (active)
same,normalized growth,"S. cerevisiae deletion strains, locus YJL128C, strain PBS2, stronger effect = lower value",0.864
same,normalized growth,"S. cerevisiae deletion strains, locus YJL157C, strain FAR1, stronger effect = lower value",0.316 (active)
same,normalized growth,"S. cerevisiae deletion strains, locus YJR016C, strain ILV3, stronger effect = lower value",0.947
same,normalized growth,"S. cerevisiae deletion strains, locus YJR066W, strain TOR1 (second series), stronger effect = lower value",0.423 (active)
same,normalized growth,"S. cerevisiae deletion strains, locus YJR066W, strain TOR1, stronger effect = lower value",0.241 (active)
same,normalized growth,"S. cerevisiae deletion strains, locus YKL048C, strain ELM1, stronger effect = lower value",0.468 (active)
same,normalized growth,"S. cerevisiae deletion strains, locus YKL067W, strain YNK1, stronger effect = lower value",0.303 (active)
same,normalized growth,"S. cerevisiae deletion strains, locus YKL101W, strain HSL1, stronger effect = lower value",0.353 (active)
same,normalized growth,"S. cerevisiae deletion strains, locus YKL193C, strain SDS22, stronger effect = lower value",0.968
same,normalized growth,"S. cerevisiae deletion strains, locus YKL203C, strain TOR2, stronger effect = lower value",0.34 (active)
same,normalized growth,"S. cerevisiae deletion strains, locus YLR113W, strain HOG1, stronger effect = lower value",0.275 (active)
same,normalized growth,"S. cerevisiae deletion strains, locus YLR133W, strain CKI1, stronger effect = lower value",0.28 (active)
same,normalized growth,"S. cerevisiae deletion strains, locus YLR403W, strain SFP1, stronger effect = lower value",0.242 (active)
same,normalized growth,"S. cerevisiae deletion strains, locus YML070W, strain DAK1, stronger effect = lower value",0.293 (active)
same,normalized growth,"S. cerevisiae deletion strains, locus YMR001C, strain CDC5, stronger effect = lower value",0.972
same,normalized growth,"S. cerevisiae deletion strains, locus YMR205C, strain PFK2 (second series), stronger effect = lower value",0.47 (active)
same,normalized growth,"S. cerevisiae deletion strains, locus YMR277W, strain FCP1, stronger effect = lower value",0.977
same,normalized growth,"S. cerevisiae deletion strains, locus YNL006W, strain LST8, stronger effect = lower value",0.968
same,normalized growth,"S. cerevisiae deletion strains, locus YNL020C, strain ARK1, stronger effect = lower value",0.382 (active)
same,normalized growth,"S. cerevisiae deletion strains, locus YNL161W, strain CBK1, stronger effect = lower value",0.974
same,normalized growth,"S. cerevisiae deletion strains, locus YNL183C, strain NPR1, stronger effect = lower value",0.393 (active)
same,normalized growth,"S. cerevisiae deletion strains, locus YNL207W, strain RIO2, stronger effect = lower value",0.969
same,normalized growth,"S. cerevisiae deletion strains, locus YNL222W, strain SSU72, stronger effect = lower value",0.966
same,normalized growth,"S. cerevisiae deletion strains, locus YNL307C, strain MCK1 (second series), stronger effect = lower value",0.147 (active)
same,normalized growth,"S. cerevisiae deletion strains, locus YOL078W, strain AVO1, stronger effect = lower value",0.97
same,normalized growth,"S. cerevisiae deletion strains, locus YOL136C, strain PFK27, stronger effect = lower value",0.312 (active)
same,normalized growth,"S. cerevisiae deletion strains, locus YOR061W, strain CKA2, stronger effect = lower value",0.19 (active)
same,normalized growth,"S. cerevisiae deletion strains, locus YOR119C, strain RIO1, stronger effect = lower value",0.299 (active)
same,normalized growth,"S. cerevisiae deletion strains, locus YOR231W, strain MKK1, stronger effect = lower value",0.477 (active)
same,normalized growth,"S. cerevisiae deletion strains, locus YOR329C, strain SCD5, stronger effect = lower value",0.978
same,normalized growth,"S. cerevisiae deletion strains, locus YPL031C, strain PHO85, stronger effect = lower value",0.295 (active)
same,normalized growth,"S. cerevisiae deletion strains, locus YPL153C, strain RAD53, stronger effect = lower value",0.279 (active)
same,normalized growth,"S. cerevisiae deletion strains, locus YPL204W, strain HRR25, stronger effect = lower value",0.338 (active)
same,normalized growth,"S. cerevisiae deletion strains, locus YPL209C, strain IPL1, stronger effect = lower value",0.977
same,normalized growth,"S. cerevisiae deletion strains, locus YPL256C, strain CLN2, stronger effect = lower value",0.275 (active)
same,normalized growth,"S. cerevisiae deletion strains, locus YPR025C, strain CCL1, stronger effect = lower value",0.963
same,normalized growth,"S. cerevisiae deletion strains, locus YPR106W, strain ISR1, stronger effect = lower value",0.967
same,normalized growth,"S. cerevisiae deletion strains, locus YPR111W, strain DBF20, stronger effect = lower value",0.963
same,normalized growth,"S. cerevisiae deletion strains, strain NNK1, stronger effect = lower value",0.979
same,normalized growth,"S. cerevisiae deletion strains, strain TSCII, stronger effect = lower value",0.966
O/N=C\c1sccc1Oc1ccccc1,normalized growth,"S. cerevisiae deletion strains, locus YAL013W, strain DEP1, stronger effect = lower value",0.964
same,normalized growth,"S. cerevisiae deletion strains, locus YBR229C, strain ROT2, stronger effect = lower value",0.958
same,normalized growth,"S. cerevisiae deletion strains, locus YCL061C, strain MRC1, stronger effect = lower value",0.942
same,normalized growth,[6],0.926
same,normalized growth,[1],0.953
same,normalized growth,"S. cerevisiae deletion strains, locus YEL061C, strain CIN8, stronger effect = lower value",0.869 (active)
same,normalized growth,[2],0.952
same,normalized growth,[7],0.729
same,normalized growth,"S. cerevisiae deletion strains, locus YHR087W, strain rtc3, stronger effect = lower value",1.01
same,normalized growth,"S. cerevisiae deletion strains, locus YJL187C, strain SWE1, stronger effect = lower value",1.01
same,normalized growth,"S. cerevisiae deletion strains, locus YJR043C, strain POL32, stronger effect = lower value",1
same,normalized growth,[3],0.978
same,normalized growth,"S. cerevisiae deletion strains, locus YLR039C, strain RIC1, stronger effect = lower value",0.954
same,normalized growth,"S. cerevisiae deletion strains, locus YLR058C, strain SHM2 (second series), stronger effect = lower value",0.997
same,normalized growth,"S. cerevisiae deletion strains, locus YLR085C, strain ARP6, stronger effect = lower value",0.911
same,normalized growth,"S. cerevisiae deletion strains, locus YLR262C, strain YPT6, stronger effect = lower value",0.931
same,normalized growth,"S. cerevisiae deletion strains, locus YML094W, strain GIM5, stronger effect = lower value",0.927
same,normalized growth,"S. cerevisiae deletion strains, locus YMR219W, strain ESC1, stronger effect = lower value",0.977
same,normalized growth,[4],0.968
same,normalized growth,"S. cerevisiae deletion strains, locus YNL128W, strain TEP1, stronger effect = lower value",0.98
same,normalized growth,"S. cerevisiae deletion strains, locus YNL153C, strain GIM3, stronger effect = lower value",0.905 (active)
same,normalized growth,"S. cerevisiae deletion strains, locus YNL298W, strain CLA4 (second series), stronger effect = lower value",0.962
same,normalized growth,"S. cerevisiae deletion strains, locus YNL322C, strain KRE1, stronger effect = lower value",0.988
same,normalized growth,"S. cerevisiae deletion strains, locus YNR030W, strain Alg12, stronger effect = lower value",0.932
same,normalized growth,"S. cerevisiae deletion strains, locus YOL006C, strain TOP1, stronger effect = lower value",0.795
same,normalized growth,[5],0.98
same,normalized growth,"S. cerevisiae deletion strains, locus YPL241C, strain CIN2, stronger effect = lower value",0.917
same,normalized growth,"S. cerevisiae deletion strains, locus YPR135W, strain CTF4, stronger effect = lower value",0.648
same,normalized growth,"S. cerevisiae strains, strain wild type, stronger effect = lower value",0.953
